How the values were obtained:
Assay in all cases: relative growth (AUC of 72 h growth curve relative to DMSO control, dAUC) (ratio); higher = more growth (less inhibition), active = hit call of the paper
Conditions in all cases: 20 µM;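 active = growth AUC significantly below the DMSO wells by Dunnett test; inactive = the rest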
[1] = tested on: Prolinoborus 1 (Prolinoborus fasciculus)
Method in brief: (§1)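 Isolates from Icelandic stream sediments and Silwood Park soil, along with whole sediment communities, were grown in Luria–Bertani medium to carrying capacity and diluted 1:100 into 96-well plates with each chemical at 20 µM (1% DMSO). A600 was measured hourly for 72 h, and values were averaged over three biological replicates. Relative growth (dAUC) is the spline-integrated growth-curve area over the mean of the DMSO controls.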

[2] = tested on: Pseudomonas 1 (Pseudomonas baetica)
Method in brief: as §1

[3] = tested on: Pseudomonas 2 (Pseudomonas vancouverensis)
Method in brief: as §1

[4] = tested on: Pseudomonas 3 (Pseudomonas mandelii)
Method in brief: as §1

[5] = tested on: Pseudomonas 4 (Pseudomonas peli)
Method in brief: as §1

[6] = tested on: Pseudomonas 5 (Pseudomonas baetica)
Method in brief: as §1

[7] = tested on: Pseudomonas 6 (Pseudomonas sp.)
Method in brief: as §1

[8] = tested on: Rhizobium 1 (Rhizobium herbae)
Method in brief: as §1

[9] = tested on: Serratia 1 (Serratia sp. 2015-2462-01)
Method in brief: as §1

[10] = tested on: Sphingomonas 2 (Sphingomonas sp.)
Method in brief: as §1

| Structure (SMILES) | relative growth [1] | relative growth [2] | relative growth [3] | relative growth [4] | relative growth [5] | relative growth [6] | relative growth [7] | relative growth [8] | relative growth [9] | relative growth [10] |
| --- | --- | --- | --- | --- | --- | --- | --- | --- | --- | --- |
| CN/C(=N\[N+](=O)[O-])NCc1cnc(Cl)s1 | 0.937 (inactive) | 1.1 (inactive) | 0.964 (inactive) | 1.01 (inactive) | 0.974 (inactive) | 1.03 (inactive) | 1.09 (inactive) | 0.902 (inactive) | 0.931 (inactive) | 0.945 (inactive) |
| COC(=O)c1ccccc1S(=O)(=O)NC(=O)Nc1nc(C)nc(OC)n1 | 1.03 (inactive) | 0.998 (inactive) | 1.01 (inactive) | 0.983 (inactive) | 1.08 (inactive) | 0.984 (inactive) | 0.905 (inactive) | 1.15 (inactive) | 1.11 (inactive) | 1.03 (inactive) |
| O=C(O)c1nc(Cl)ccc1Cl | 0.949 (inactive) | 1 (inactive) | 0.984 (inactive) | 1 (inactive) | 0.969 (inactive) | 0.971 (inactive) | 1.03 (inactive) | 1.05 (inactive) | 0.977 (inactive) | 0.931 (inactive) |
| COCC(=O)N(c1c(C)cccc1C)[C@H](C)C(=O)OC | 0.988 (inactive) | 0.997 (inactive) | 0.974 (inactive) | 1.09 (inactive) | 1.03 (inactive) | 1.01 (inactive) | 1.01 (inactive) | 1.13 (inactive) | 0.965 (inactive) | 1.02 (inactive) |
| O=[N+]([O-])/N=C1\NCCN1Cc1ccc(Cl)nc1 | 0.987 (inactive) | 0.857 (inactive) | 0.973 (inactive) | 1.04 (inactive) | 1.01 (inactive) | 0.978 (inactive) | 0.932 (inactive) | 0.991 (inactive) | 0.968 (inactive) | 0.979 (inactive) |
| C[N+](C)(C)CCCl | 0.959 (inactive) | 1.07 (inactive) | 1.03 (inactive) | 1.01 (inactive) | 1.04 (inactive) | 1.02 (inactive) | 1.07 (inactive) | 0.998 (inactive) | 0.962 (inactive) | 1.02 (inactive) |
| O=C(NC(=O)c1c(F)cccc1F)Nc1ccc(OC(F)(F)C(F)OC(F)(F)F)c(Cl)c1 (stereo not given) | 0.988 (inactive) | 1.02 (inactive) | 1.01 (inactive) | 0.99 (inactive) | 0.961 (inactive) | 0.966 (inactive) | 0.98 (inactive) | 0.952 (inactive) | 0.995 (inactive) | 1.11 (inactive) |
| CNC(=O)Oc1cccc(/N=C/N(C)C)c1 | 0.966 (inactive) | 1.04 (inactive) | 0.989 (inactive) | 1.1 (inactive) | 0.942 (inactive) | 1.07 (inactive) | 1.17 (inactive) | 0.99 (inactive) | 0.97 (inactive) | 1.05 (inactive) |
| CCOCn1c(-c2ccc(Cl)cc2)c(C#N)c(Br)c1C(F)(F)F | 1.01 (inactive) | 1.05 (inactive) | 1 (inactive) | 1.04 (inactive) | 1.02 (inactive) | 0.998 (inactive) | 1.11 (inactive) | 1.07 (inactive) | 1.01 (inactive) | 0.848 (inactive) |
| CSc1nnc(C(C)(C)C)c(=O)n1N | 0.951 (inactive) | 0.717 (inactive) | 0.997 (inactive) | 0.984 (inactive) | 1.01 (inactive) | 0.998 (inactive) | 0.948 (inactive) | 0.958 (inactive) | 0.995 (inactive) | 0.779 (inactive) |
| CCOCN(C(=O)CCl)c1c(C)cccc1CC | 1.2 | 1.1 (inactive) | 0.978 (inactive) | 1.02 (inactive) | 0.966 (inactive) | 0.988 (inactive) | 1.03 (inactive) | 0.909 (inactive) | 0.95 (inactive) | 1.17 (inactive) |
| COc1cc(C)c(C(=O)c2c(OC)ccc(Br)c2C)c(OC)c1OC | 1.01 (inactive) | 0.978 (inactive) | 1.01 (inactive) | 1 (inactive) | 1.02 (inactive) | 0.991 (inactive) | 0.939 (inactive) | 0.937 (inactive) | 1.02 (inactive) | 1.04 (inactive) |
| CC(C)(C)C(O)(CCc1ccc(Cl)cc1)Cn1cncn1 (stereo not given) | 0.931 (inactive) | 1.15 (inactive) | 0.962 (inactive) | 1.03 (inactive) | 0.94 (inactive) | 0.979 (inactive) | 1.05 (inactive) | 0.918 (inactive) | 0.943 (inactive) | 1.06 (inactive) |
| COC(=O)Nc1nc2ccccc2[nH]1 | 1.03 (inactive) | 1.05 (inactive) | 0.975 (inactive) | 1 (inactive) | 1.01 (inactive) | 1.05 (inactive) | 1.08 (inactive) | 0.944 (inactive) | 0.978 (inactive) | 0.732 (inactive) |
| CC1(C(=O)Nc2ccc(O)c(Cl)c2Cl)CCCCC1 | 0.938 (inactive) | 1.08 (inactive) | 1.01 (inactive) | 1.05 (inactive) | 0.976 (inactive) | 1.02 (inactive) | 1.16 (inactive) | 0.84 (inactive) | 0.976 (inactive) | 0.967 (inactive) |
| C[C@@H]1[C@@H](c2ccc(Cl)cc2)SC(=O)N1C(=O)NC1CCCCC1 | 0.994 (inactive) | 0.933 (inactive) | 0.976 (inactive) | 1.02 (inactive) | 1 (inactive) | 1.05 (inactive) | 1.13 (inactive) | 0.964 (inactive) | 1 (inactive) | 0.987 (inactive) |
| COc1cccc(C(=O)NN(C(=O)c2cc(C)cc(C)c2)C(C)(C)C)c1C | 0.981 (inactive) | 1.04 (inactive) | 1.01 (inactive) | 1.04 (inactive) | 0.987 (inactive) | 1.05 (inactive) | 1.12 (inactive) | 0.96 (inactive) | 0.934 (inactive) | 0.977 (inactive) |
| CC(C1CC1)C(O)(Cn1cncn1)c1ccc(Cl)cc1 (stereo not given) | 0.901 (inactive) | 0.624 (active) | 0.955 (inactive) | 0.971 (inactive) | 0.991 (inactive) | 0.986 (inactive) | 1.03 (inactive) | 0.947 (inactive) | 1 (inactive) | 1.13 (inactive) |
| CCCN(CCOc1c(Cl)cc(Cl)cc1Cl)C(=O)n1ccnc1 | 0.93 (inactive) | 1.07 (inactive) | 0.984 (inactive) | 1.02 (inactive) | 0.964 (inactive) | 0.997 (inactive) | 1.03 (inactive) | 0.949 (inactive) | 0.985 (inactive) | 0.993 (inactive) |
| CSc1nc(NC(C)C)nc(NC(C)C)n1 | 0.989 (inactive) | 1.14 (inactive) | 1.02 (inactive) | 1.02 (inactive) | 0.949 (inactive) | 1.03 (inactive) | 1.08 (inactive) | 0.858 (inactive) | 0.983 (inactive) | 0.989 (inactive) |
| CON(C)C(=O)Nc1ccc(Cl)c(Cl)c1 | 0.886 (inactive) | 0.986 (inactive) | 0.949 (inactive) | 0.991 (inactive) | 0.982 (inactive) | 0.984 (inactive) | 1.02 (inactive) | 0.869 (inactive) | 0.978 (inactive) | 1.02 (inactive) |
| COCC(C)N(C(=O)CCl)c1c(C)csc1C (stereo not given) | 0.925 (inactive) | 1.04 (inactive) | 0.974 (inactive) | 1 (inactive) | 0.962 (inactive) | 1.07 (inactive) | 1.15 (inactive) | 1.04 (inactive) | 0.939 (inactive) | 1.01 (inactive) |
| CCCCC(C#N)(Cn1cncn1)c1ccc(Cl)cc1 (stereo not given) | 0.947 (inactive) | 0.939 (inactive) | 0.943 (inactive) | 0.993 (inactive) | 0.927 (inactive) | 0.963 (inactive) | 0.907 (inactive) | 0.958 (inactive) | 0.973 (inactive) | 0.96 (inactive) |
| CCN(CC)c1nc(C)cc(OP(=S)(OC)OC)n1 | 1.01 (inactive) | 1 (inactive) | 1 (inactive) | 1 (inactive) | 0.979 (inactive) | 0.988 (inactive) | 1.03 (inactive) | 1.05 (inactive) | 0.994 (inactive) | 0.839 (inactive) |
| CC(C)CC(C)c1sccc1NC(=O)c1cn(C)nc1C(F)(F)F (stereo not given) | 0.895 (inactive) | 1.11 (inactive) | 0.985 (inactive) | 1.05 (inactive) | 1 (inactive) | 1 (inactive) | 1.05 (inactive) | 0.331 (active) | 0.974 (inactive) | 0.888 (inactive) |
| COc1ccc(C(=CC(=O)N2CCOCC2)c2ccc(Cl)cc2)cc1OC (mixture of isomers) | 0.994 (inactive) | 1.09 (inactive) | 0.999 (inactive) | 1.03 (inactive) | 1.01 (inactive) | 0.972 (inactive) | 0.951 (inactive) | 1.02 (inactive) | 0.978 (inactive) | 1.12 (inactive) |
| Fc1ccc([C@]2(Cn3cncn3)O[C@H]2c2ccccc2Cl)cc1 (racemic) | 0.982 (inactive) | 0.942 (inactive) | 0.973 (inactive) | 1.04 (inactive) | 0.967 (inactive) | 0.992 (inactive) | 1.07 (inactive) | 1.08 (inactive) | 0.972 (inactive) | 1.01 (inactive) |

Source: the supplement of paper PMC12067926
